# Where “and” joins values, the source holds several entries; their conditions need not be identical. Equal entries are not always repeated. Inconclusive results are not listed. Where a call stands in place of a potency, no number is given. Unmarked numbers belong to inactive results. Calls of active or inactive are those of the source. Unless noted, calls follow the shape of the full dose curve.
# What was measured:
# [1] = qHTS assay to identify small molecule agonists of the vitamin D receptor (VDR) signaling pathway - cell viability counter screen (AID 743224; active = well fitted curve in the direction sought with a large enough effect in the repeat runs; an effect the other way counts as inactive or inconclusive; also: nearly all actives have a fitted effect of over 50% in size; also: potency is read from the fitted curve at half-maximal effect; as to activity change, negative = cytotoxicity: series mostly up to about 63 µM)
# Method in brief: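 Plated VDR-bla cells (4 h, 37C) received compound, incubated 16 h, then LiveBLAzer substrate 2 h RT; CellTiter-Glo added afterwards, luminescence read at 30 min.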
# [2] = qHTS assay to identify small molecule antagonists of the vitamin D receptor (VDR) signaling pathway - cell viability counter screen (AID 743225; active = well fitted curve in the direction sought with a large enough effect in the repeat runs; an effect the other way counts as inactive or inconclusive; also: nearly all actives have a fitted effect of over 50% in size)
# Method in brief: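 Cells (VDR-UAS-bla HEK 293T) are plated, rested 4 h at 37C, dosed with compound and 3 nM final 1-alpha,25-dihydroxy vitamin D3, and incubated 16 h. Viability is taken from CellTiter-Glo luminescence in the reporter wells.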
# [3] = qHTS assay to identify small molecule agonists of the NFkB signaling pathway (AID 1159509; active = well fitted curve in the direction sought with a large enough effect in the signal ratio in the repeat runs, not every such curve was filed as active; the % refers to the signal ratio; also: series mostly up to about 61 µM)
# Method in brief: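 ME-180 NFkB-bla, 2,000 cells/well, overnight plating; cpd pinned in DMSO, 5 h 37 C; B/G FRET substrate 1.5 h RT; ex 405, em 460/530 nm.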
# [4] = qHTS assay to identify small molecule agonists of the NFkB signaling pathway - cell viability counter screen (AID 1159515); also: series mostly up to about 61 µM; nearly all actives have a fitted effect of over 55% in size
# Method in brief: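 Using the same wells as the NFkB reporter read, ME-180 NFkB-bla cells given compounds for 5 hr were assessed for viability via CellTiter-Glo, with luminescence taken after a 30 min room-temperature incubation.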
# [5] = qHTS assay to identify small molecule agonists of the endoplasmic reticulum stress response signaling pathway (AID 1159516; active = well fitted activation curve with a large enough effect in the signal ratio in the repeat runs, not every such curve was filed as active; the % refers to the signal ratio)
# Method in brief: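 An ESRE-bla HeLa cell assay: compounds were pin-transferred from DMSO onto overnight-plated cells and left 5 hr at 37 C. Substrate was then loaded for 2 hr at room temperature before reading fluorescence at 460 nm and 530 nm.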
# [6] = qHTS assay to identify small molecule agonists of the endoplasmic reticulum stress response signaling pathway - cell viability counter screen (AID 1159517);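 also: HeLa cells carrying an ER stress response element beta-lactamase reporter; series mostly up to about 61 µM; nearly all actives have a fitted effect of over 50% in size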
# Method in brief: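 ESRE-bla HeLa cells, 1,500 per well, seeded overnight then treated with compounds for 5 hr at 37 C. After the beta-lactamase read, viability in the same wells is measured by CellTiter-Glo luminescence after 30 min at room temperature.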
# [7] = target: Nuclear receptor ROR-gamma (Homo sapiens) (UniProt P51449); assay: qHTS assay to identify small molecule antagonists of the retinoid-related orphan receptor gamma (ROR-gamma) signaling pathway (AID 1159521; active = well fitted curve in the direction sought with a large enough effect in the repeat runs; an effect the other way counts as inactive or inconclusive; also: nearly all actives have a fitted effect of over 50% in size; also: potency is read from the fitted curve at half-maximal effect;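 as to activity change, negative = inhibition: CHO cells with doxycycline inducible ROR-gamma driving an RORE luciferase reporter; top concentration of the series differs between compounds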)
# Method in brief: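 RORγ antagonism is scored from reduced reporter luminescence in Tet-on CHO cells. Induction used 1 uM final doxycycline hyclate for 16 h at 37 C, following a 2 h compound exposure.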
# [8] = qHTS assay to identify small molecule agonists of the AP-1 signaling pathway - cell viability counter screen (AID 1159525); also: nearly all actives have a fitted effect of over 55% in size
# Method in brief: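 AP-1-bla ME-180 cells in Opti-MEM with 0.5% dialyzed FBS, compound exposure 5 h at 37 C in 15-point titration. Viability read in the same wells as ATP content by CellTiter-Glo luminescence, normalised to tetra-n-octylammonium bromide and DMSO controls.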
# [9] = qHTS assay to identify small molecule agonists of the AP-1 signaling pathway (AID 1159526)
# [10] = qHTS assay to identify small molecule antagonists of the retinoid-related orphan receptor gamma (ROR-gamma) signaling pathway - cell viability counter screen (AID 1159520; active = well fitted curve in the direction sought with a large enough effect in the repeat runs; an effect the other way counts as inactive or inconclusive; also: nearly all actives have a fitted effect of over 50% in size)
# Method in brief: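 Tet-on ROR gamma CHO cells were given compounds for 2 hr, then doxycycline hyclate at 1 uM final, and incubated 16 hr at 37 C. Viability was measured as ATP content by CellTiter-Glo luminescence.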
structure (smiles),measurement,setting,value
C=C[Si](OC(=C)C)(OC(=C)C)OC(=C)C,Potency,[1],inactive
same,Potency,[2],inactive
same,outcome,[3],inactive
same,outcome,[4],inactive
same,outcome,[5],inactive
same,outcome,[6],inactive
same,Potency,[7],inactive
same,Potency,[8],inactive
same,outcome,[9],inactive
CCS(=O)(=O)c1ccc(OC)c(C(=O)OC)c1,Potency,[1],inactive
same,Potency,[2],inactive
same,outcome,[3],inactive
same,outcome,[4],inactive
same,outcome,[5],inactive
same,outcome,[6],inactive
same,Potency,[7],inactive
same,Potency,[8],inactive
same,outcome,[9],inactive
N=C(N)c1ccc2cc(OC(=O)c3ccc(N=C(N)N)cc3)ccc2c1,Potency,[1],inactive
same,Potency,[2],inactive
same,outcome,[3],inactive
same,outcome,[4],inactive
same,outcome,[5],inactive
same,outcome,[6],inactive
same,Potency,[7],inactive
same,Potency,[8],inactive
same,outcome,[9],inactive
CC(=O)Nc1ccc(S(N)(=O)=O)cc1,Potency,[1],inactive
same,Potency,[2],inactive
same,outcome,[3],inactive
same,outcome,[4],inactive
same,outcome,[5],inactive
same,outcome,[6],inactive
same,Potency,[7],inactive
same,Potency,[8],inactive
same,outcome,[9],inactive
O=C(O)CN(CCOCCOCCN(CC(=O)O)CC(=O)O)CC(=O)O,"activity change, negative = cytotoxicity",[1],7.18% [at 0.55 µM]
same,"viability change, negative = cytotoxic",[2],0.79% [at 0.628 µM]
same,activation,[3],-0.0067% [at 0.628 µM]
same,"activity, negative = cytotoxic",[4],7.66% [at 0.628 µM]
same,activation,[5],0.191% [at 0.628 µM]
same,"activity change, negative = cytotoxicity",[6],11.3% [at 0.628 µM]
same,"activity change, negative = inhibition",[7],4.15% [at 0.35 µM]
same,"viability change, negative = cytotoxic",[8],-1.21% [at 0.29 µM]
same,activation,[9],-6.2% [at 0.29 µM]
CC(C(=O)O)c1ccc(CC2CCCC2=O)cc1 (centres undefined),Potency,[1],inactive
same,outcome,[3],inactive
same,outcome,[4],inactive
same,outcome,[5],inactive
same,outcome,[6],inactive
same,Potency,[7],inactive
same,Potency,[8],inactive
same,outcome,[9],inactive
O=C(O)c1ccccc1OP(=O)(O)O,Potency,[1],inactive
same,Potency,[2],inactive
same,outcome,[3],inactive
same,outcome,[4],inactive
same,outcome,[5],inactive
same,outcome,[6],inactive
same,Potency,[7],inactive
same,Potency,[8],inactive
same,outcome,[9],inactive
Cc1nc2c([nH]1)c(=O)n(C)c(=O)n2Cc1ccco1,Potency,[1],inactive
same,Potency,[2],inactive
same,outcome,[3],inactive
same,outcome,[4],inactive
same,outcome,[5],inactive
same,outcome,[6],inactive
same,Potency,[7],inactive
same,Potency,[8],inactive
same,outcome,[9],inactive
C[N+](C)(C)CCCCCC[N+](C)(C)C,Potency,[1],inactive
same,outcome,[3],inactive
same,outcome,[4],inactive
same,outcome,[5],inactive
same,outcome,[6],inactive
same,Potency,[7],inactive
same,Potency,[8],inactive
same,outcome,[9],inactive
CCOC(=O)c1c(C)n(C)c2ccc(O)cc12,Potency,[1],inactive
same,outcome,[3],inactive
same,outcome,[4],inactive
same,outcome,[5],inactive
same,outcome,[6],inactive
same,Potency,[7],inactive
same,Potency,[8],inactive
same,outcome,[9],inactive
CCOc1ccc(C(=O)OCCN(CC)CC)cc1,Potency,[1],inactive
same,Potency,[2],inactive
same,outcome,[3],inactive
same,outcome,[4],inactive
same,outcome,[5],inactive
same,outcome,[6],inactive
same,Potency,[7],inactive
same,Potency,[8],inactive
same,outcome,[9],inactive
CCCCCCCCCCCC,Potency,[1],inactive
same,Potency,[2],inactive
same,outcome,[3],inactive
same,outcome,[4],inactive
same,outcome,[5],inactive
same,outcome,[6],inactive
same,Potency,[7],inactive
same,Potency,[8],inactive
same,outcome,[9],inactive
CC(C)(C)NCCNC(C)(C)C,Potency,[1],inactive
same,outcome,[3],inactive
same,outcome,[4],inactive
same,outcome,[6],inactive
same,outcome,[10],inactive
same,Potency,[7],inactive
same,Potency,[8],inactive
same,outcome,[9],inactive
CCCCOCCOCCOCc1cc2c(cc1CCC)OCO2,Potency,[1],inactive
same,Potency,[2],inactive
same,outcome,[3],inactive
same,outcome,[4],inactive
same,outcome,[5],inactive
same,outcome,[6],inactive
same,Potency,[7],inactive
same,Potency,[8],inactive
same,outcome,[9],inactive
Nc1nc2c(ncn2COC(CO)CO)c(=O)[nH]1,Potency,[1],inactive
same,outcome,[3],inactive
same,outcome,[4],inactive
same,outcome,[5],inactive
same,outcome,[6],inactive
same,Potency,[7],inactive
same,Potency,[8],inactive
same,outcome,[9],inactive
CC(C)(C)c1ccc(O)c(O)c1,Potency,[1],25.4 µM (active)
same,outcome,[3],inactive
same,outcome,[4],inactive
same,outcome,[5],inactive
same,outcome,[6],inactive
same,Potency,[7],25.2 µM (active) and 27.3 µM (active)
same,Potency,[8],inactive
C=C(C)C(=O)OCCCCCCCC(C)C,Potency,[1],inactive
same,outcome,[3],inactive
same,outcome,[4],inactive
same,outcome,[6],inactive
same,outcome,[10],inactive
same,Potency,[7],inactive
same,Potency,[8],inactive
same,outcome,[9],inactive
CC(C)NC(=O)NC(C)C,Potency,[1],inactive
same,outcome,[3],inactive
same,outcome,[4],inactive
same,outcome,[5],inactive
same,outcome,[6],inactive
same,Potency,[7],inactive
same,Potency,[8],inactive
same,outcome,[9],inactive
c1cnc(N2CCN(Cc3ccc4c(c3)OCO4)CC2)nc1,Potency,[1],inactive
same,outcome,[3],inactive
same,outcome,[5],inactive
same,outcome,[6],inactive
same,outcome,[10],inactive
same,Potency,[7],inactive
same,Potency,[8],inactive
same,outcome,[9],inactive
CN1N=C(C(N)=O)CCC1=O,Potency,[1],inactive
same,Potency,[2],inactive
same,outcome,[3],inactive
same,outcome,[4],inactive
same,outcome,[6],inactive
same,outcome,[10],inactive
same,Potency,[7],inactive
same,Potency,[8],inactive
same,outcome,[9],inactive
Brc1c(NC2=NCCN2)ccc2nccnc12,Potency,[1],inactive
same,Potency,[2],inactive
same,outcome,[3],inactive
same,outcome,[4],inactive
same,outcome,[6],inactive
same,outcome,[10],inactive
same,Potency,[7],inactive
same,Potency,[8],inactive
same,outcome,[9],inactive
CCCCCCCCCCCCCC=O,"activity change, negative = cytotoxicity",[1],-0.0946% [at 5.95 µM]
same,activation,[3],-1.29% [at 6.95 µM]
same,"activity, negative = cytotoxic",[4],2.89% [at 6.95 µM]
same,"activity change, negative = cytotoxicity",[6],0.611% [at 6.95 µM]
same,"activity change, negative = inhibition",[7],5.08% [at 8.39 µM]
same,"viability change, negative = cytotoxic",[8],-4.58% [at 6.97 µM]
same,activation,[9],-1.06% [at 6.97 µM]
C=C1CC[C@H]2C[C@@H]1C2(C)C,Potency,[1],inactive
same,Potency,[2],inactive
same,outcome,[3],inactive
same,outcome,[4],inactive
same,outcome,[6],inactive
same,outcome,[10],inactive
same,Potency,[7],inactive
same,Potency,[8],inactive
same,outcome,[9],inactive
CN1C(=O)N(C)C(O)C1O (centres undefined),Potency,[1],inactive
same,Potency,[2],inactive
same,outcome,[3],inactive
same,outcome,[4],inactive
same,outcome,[6],inactive
same,outcome,[10],inactive
same,Potency,[7],inactive
same,Potency,[8],inactive
same,outcome,[9],inactive

# Source: PubChem BioAssay (Tox21)
